In the supplement of paper PMC10849652 one finds log2 fold change data, which are given here for 35 compounds.

Targets with a hit are over-represented here; the source holds about 7,900 in all. About 0.6% of all pairs of compound and target were hits. A number with no mark means an inactive call.

What all share (assay): log2 fold change, soluble protein after heating vs DMSO (PISA); higher = thermal stabilisation; K562 cells, 10 uM, 30 min; active = over 0.2 and 3.5 SD of the protein, either way, in both replicates (recomputed)
One assay has as its target ZW10 (UniProt O43264). An outline of the steps: (§1)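 Quantification of soluble protein used TMTpro 16plex LC-MS/MS, with channel sums equalised. Samples were the supernatant after 21,000xg for 90 min of pooled aliquots from K562 cells (2×10^6 cells/mL) treated with 10 μM compound for 30 min, heated for 3 min over 48°C-58°C, and extracted in PBS with 0.5% NP-40 at 4°C. Values, from duplicates, describe thermal stability against control samples on a log2 fold-change scale.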

Another assay addresses ZWILCH (UniProt Q9H900). An outline of the steps: as §1
The next assay concerns the target ZYG11B (UniProt Q9C0D3). A digest of the protocol:
as §1

Sequence of ZWILCH (Q9H900 whole entry, looked up): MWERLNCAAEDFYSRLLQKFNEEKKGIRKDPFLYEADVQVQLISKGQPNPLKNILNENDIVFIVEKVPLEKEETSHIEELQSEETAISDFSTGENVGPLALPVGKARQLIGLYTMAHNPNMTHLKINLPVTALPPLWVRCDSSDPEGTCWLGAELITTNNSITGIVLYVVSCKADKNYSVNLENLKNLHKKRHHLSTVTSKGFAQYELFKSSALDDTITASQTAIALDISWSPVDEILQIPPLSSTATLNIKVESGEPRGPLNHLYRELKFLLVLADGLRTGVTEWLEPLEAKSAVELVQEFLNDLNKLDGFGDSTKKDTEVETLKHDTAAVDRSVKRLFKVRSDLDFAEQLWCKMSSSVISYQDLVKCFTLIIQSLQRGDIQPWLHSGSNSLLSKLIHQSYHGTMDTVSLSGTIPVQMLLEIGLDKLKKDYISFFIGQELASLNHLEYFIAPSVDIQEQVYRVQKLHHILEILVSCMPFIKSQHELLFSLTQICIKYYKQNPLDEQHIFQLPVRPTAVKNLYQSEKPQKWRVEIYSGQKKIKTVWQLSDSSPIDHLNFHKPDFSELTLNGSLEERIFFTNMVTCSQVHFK
Sequence of ZYG11B (Q9C0D3 whole entry, looked up): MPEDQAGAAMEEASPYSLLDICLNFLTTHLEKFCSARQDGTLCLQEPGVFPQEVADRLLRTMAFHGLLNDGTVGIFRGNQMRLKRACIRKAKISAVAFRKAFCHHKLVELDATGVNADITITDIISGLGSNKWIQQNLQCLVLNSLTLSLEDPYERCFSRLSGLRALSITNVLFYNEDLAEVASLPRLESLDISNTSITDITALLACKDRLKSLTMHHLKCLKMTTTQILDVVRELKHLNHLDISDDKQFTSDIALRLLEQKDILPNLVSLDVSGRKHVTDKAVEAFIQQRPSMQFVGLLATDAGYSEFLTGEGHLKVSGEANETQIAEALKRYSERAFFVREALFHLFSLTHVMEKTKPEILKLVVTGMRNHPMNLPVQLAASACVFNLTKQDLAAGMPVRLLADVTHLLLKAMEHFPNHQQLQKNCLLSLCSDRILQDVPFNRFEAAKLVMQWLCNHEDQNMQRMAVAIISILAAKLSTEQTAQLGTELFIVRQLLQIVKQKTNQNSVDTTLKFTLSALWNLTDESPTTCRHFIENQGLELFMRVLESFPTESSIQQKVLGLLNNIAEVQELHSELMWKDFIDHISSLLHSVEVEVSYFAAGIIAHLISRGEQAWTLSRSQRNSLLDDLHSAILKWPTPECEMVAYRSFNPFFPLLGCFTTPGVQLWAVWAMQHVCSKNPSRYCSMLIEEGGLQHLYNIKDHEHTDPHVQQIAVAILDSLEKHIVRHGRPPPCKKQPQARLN
Sequence of ZW10 (O43264 whole entry, looked up): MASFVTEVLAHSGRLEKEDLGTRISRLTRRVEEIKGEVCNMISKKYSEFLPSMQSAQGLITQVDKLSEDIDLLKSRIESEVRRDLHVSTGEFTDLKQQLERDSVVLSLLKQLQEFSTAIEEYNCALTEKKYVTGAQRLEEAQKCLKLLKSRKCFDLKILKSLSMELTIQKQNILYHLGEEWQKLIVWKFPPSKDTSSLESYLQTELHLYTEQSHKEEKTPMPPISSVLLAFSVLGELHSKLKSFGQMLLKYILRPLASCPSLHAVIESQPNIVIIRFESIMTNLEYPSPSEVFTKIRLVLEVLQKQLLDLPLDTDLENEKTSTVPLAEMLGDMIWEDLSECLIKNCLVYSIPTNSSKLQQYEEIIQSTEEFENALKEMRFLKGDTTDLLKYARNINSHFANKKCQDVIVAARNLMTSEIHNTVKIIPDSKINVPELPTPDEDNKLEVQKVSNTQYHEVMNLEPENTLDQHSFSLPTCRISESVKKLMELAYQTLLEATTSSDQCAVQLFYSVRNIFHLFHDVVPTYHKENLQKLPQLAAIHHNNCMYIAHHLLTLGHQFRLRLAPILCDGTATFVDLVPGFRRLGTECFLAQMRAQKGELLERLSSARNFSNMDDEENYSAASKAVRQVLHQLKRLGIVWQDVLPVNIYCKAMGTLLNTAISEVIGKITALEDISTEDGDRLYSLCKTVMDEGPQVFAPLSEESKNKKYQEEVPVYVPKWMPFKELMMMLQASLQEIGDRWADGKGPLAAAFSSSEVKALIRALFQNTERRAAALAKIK

Take `Cc1cccc(-c2[nH]c(C(C)(C)C)nc2-c2ccc3nccnc3c2)n1`: the log2 fold change with ZW10 was 0.006; with ZWILCH, 0; in the assay with ZYG11B, -0.039.

In the case of `COc1cc2ncnc(Nc3ccc(F)c(Cl)c3)c2cc1OCCCN1CCOCC1` [gefitinib], the log2 fold change was 0.135 in the assay with ZW10, 0.125 with ZWILCH and 0.042 with ZYG11B.

For `CN1CCc2c(c3ccccc3n2Cc2ccc(C(=O)NO)cc2)C1` [Tubastatin A], the log2 fold change with ZW10 is 0.031; in the assay with ZWILCH it was -0.028; with ZYG11B it was 0.04.

Consider `CCCc1cc(C)[nH]c(=O)c1CNC(=O)c1cc(-c2ccnc(N3CCN(C)CC3)c2)cc2c1cnn2C(C)C`, for which the log2 fold change in the assay with ZW10 was 0.072; in the assay with ZWILCH, 0.004; with ZYG11B, 0.1.

On to `COC(=O)[C@H](CCSC)NC(=O)c1ccc(NC[C@@H](N)CS)cc1-c1ccccc1`, for which the log2 fold change in the assay with ZW10 is -0.079; with ZWILCH it was -0.077; with ZYG11B it was 0.013.

With `NC(=O)c1cnc(N[C@@H]2CCCC[C@@H]2N)nc1Nc1cccc(-n2nccn2)c1`, the log2 fold change in the assay with ZW10 is -0.027; in the assay with ZWILCH it was -0.085; with ZYG11B, 0.022.

As for `CCn1cc(-c2ccnc3[nH]c(-c4cccc(CN(C)C)c4)cc23)c(-c2ccc(NC(=O)N(C)C)cc2)n1`, the log2 fold change is 0.022 with ZW10, 0.01 in the assay with ZWILCH and -0.085 in the assay with ZYG11B.

Turning to `Cc1ccc2c(=O)c3ccccc3n(CCCN)c2c1C`, the log2 fold change was 0.013 in the assay with ZW10, 0.013 in the assay with ZWILCH and 0.009 with ZYG11B.

For the compound `Cc1cccc(CC(=O)N2CCc3c2ccc(-c2cn(C)c4ncnc(N)c24)c3F)n1`, the log2 fold change is 0.034 in the assay with ZW10, 0.027 in the assay with ZWILCH and -0.031 with ZYG11B.

As for `COC(=O)N[C@@H](C)CNc1nccc(-c2cn(C(C)C)nc2-c2cc(Cl)cc(NS(C)(=O)=O)c2F)n1` [encorafenib], the log2 fold change was 0.094 with ZW10, 0.076 in the assay with ZWILCH and -0.055 in the assay with ZYG11B.

Turning to `O=C(Nc1cccc(Nc2ncc(Br)c(NCCc3cnc[nH]3)n2)c1)N1CCCC1`, the log2 fold change was -0.018 with ZW10, 0.029 in the assay with ZWILCH and -0.026 in the assay with ZYG11B.

Regarding `C[C@@H]1COCCN1c1cc(C2(S(C)(=O)=O)CC2)nc(-c2cccc3[nH]ccc23)n1`, the log2 fold change with ZW10 was -0.029; with ZWILCH it was -0.04; with ZYG11B, -0.008.

Take `CC[C@@H]1C(=O)N(C)c2cnc(Nc3ccc(C(=O)N[C@H]4CC[C@H](N5CCN(CC6CC6)CC5)CC4)cc3OC)nc2N1C(C)C` [volasertib]: the log2 fold change in the assay with ZW10 was -0.399 (active); in the assay with ZWILCH it was -0.266 (active); in the assay with ZYG11B, 0.002.

Take `O=C1NC(=NCc2cccs2)S/C1=C\c1ccc2ncccc2c1`: the figures for the log2 fold change with ZW10, with ZWILCH and with ZYG11B were -0.021, 0.023 and -0.007, respectively.

In the case of `FC(F)(F)c1ccc(/C=C/c2nc(COc3ccc(CCCCn4ccnn4)cc3)co2)cc1` [mubritinib], the log2 fold change with ZW10 was 0.028; with ZWILCH, 0.037; in the assay with ZYG11B it was 0.01.

For the compound `C[C@H](Nc1ncnc2nc[nH]c12)c1cc2cccc(Cl)c2c(=O)n1-c1ccccc1` [duvelisib], the log2 fold change with ZW10 was -0.002; in the assay with ZWILCH it was 0.044; in the assay with ZYG11B, 0.062.

For the compound `CNC(=O)c1ccc(Nc2ncc(C(F)(F)F)c(NCc3nccnc3N(C)S(C)(=O)=O)n2)cc1` [defactinib], the results for the log2 fold change in the assay with ZW10, with ZWILCH and in the assay with ZYG11B were -0.083, -0.007 and -0.058, respectively.

Consider `CON(C)C(=O)N1N=C(c2cc(F)ccc2F)S[C@@]1(CCCN)c1ccccc1` [filanesib], for which the log2 fold change is 0.052 in the assay with ZW10, 0.016 in the assay with ZWILCH and 0.014 with ZYG11B.

In the case of `CS(=O)(=O)c1ccc(-c2cnc(N)c(C(=O)Nc3ccccc3)n2)cc1`, the log2 fold change in the assay with ZW10 was 0.027; with ZWILCH it was -0.003; in the assay with ZYG11B, 0.01.

Turning to `CC(C)(O)CC(=O)NCCn1ccc2ncnc(Nc3ccc(Oc4cccc(C(F)(F)F)c4)c(Cl)c3)c21`, the log2 fold change with ZW10 was -0.027; with ZWILCH, 0.012; in the assay with ZYG11B, -0.017.

For `NCC(=O)Nc1ccc(-n2nc(C(F)(F)F)cc2-c2ccc3c(ccc4ccccc43)c2)cc1`, the results for the log2 fold change with ZW10, with ZWILCH and in the assay with ZYG11B were -0.007, -0.068 and -0.045, respectively.

As for `O=C(CCCCCCC(=O)Nc1ccccc1)NO` [vorinostat], the log2 fold change with ZW10 is 0.085; in the assay with ZWILCH it was 0.056; with ZYG11B it was 0.053.

`CC(C)(C)Cn1c(N)nc2ccc(-c3[nH]c(C(C)(C)C)nc3-c3ccc(F)cc3)nc21` [ralimetinib]: the log2 fold change with ZW10 was 0.032; in the assay with ZWILCH, 0.049; with ZYG11B, -0.046.

As to `c1cn2cc(-c3ccc4cn[nH]c4c3)nc(Nc3ccc(N4CCOCC4)cc3)c2n1` [entospletinib], the results for the log2 fold change with ZW10, with ZWILCH and in the assay with ZYG11B were 0.063, 0.022 and 0.068, respectively.

Take `COc1ccc(Cn2ccc3ccc(C(=O)NO)cc32)cc1`: the log2 fold change was -0.004 with ZW10, 0.019 in the assay with ZWILCH and 0.052 with ZYG11B.

In the case of `Cc1nc(Nc2ncc(C(=O)Nc3c(C)cccc3Cl)s2)cc(N2CCN(CCO)CC2)n1` [dasatinib], the figures for the log2 fold change with ZW10, with ZWILCH and with ZYG11B were -0.124, -0.05 and -0.017, respectively.

For `CC[C@@H]1C(=O)N(C)c2cnc(Nc3ccc(C(=O)NC4CCN(C)CC4)cc3OC)nc2N1C1CCCC1`, the values for the log2 fold change with ZW10, with ZWILCH and with ZYG11B were -0.197, -0.078 and -0.031, respectively.

For the compound `O=C(Nc1nc2ccccc2n1CCN1CCOCC1)c1cccc([N+](=O)[O-])c1` [IRAK-1-4 Inhibitor I], the log2 fold change with ZW10 was -0.076; in the assay with ZWILCH, -0.042; with ZYG11B, 0.044.

In the case of `C[C@@H](Oc1cc(-c2cnn(C3CCNCC3)c2)cnc1N)c1c(Cl)ccc(F)c1Cl` [crizotinib], the log2 fold change is -0.137 with ZW10, -0.068 with ZWILCH and -0.031 in the assay with ZYG11B.

As for `O=C1c2ccccc2-c2n[nH]c3cccc1c23`, the log2 fold change with ZW10 was -0.031; with ZWILCH it was -0.007; with ZYG11B it was -0.033.

Turning to `CCCS(=O)(=O)Nc1ccc(F)c(C(=O)c2c[nH]c3ncc(Cl)cc23)c1F`, the log2 fold change is 0.053 with ZW10, 0.016 in the assay with ZWILCH and -0.043 with ZYG11B.

In the case of `NC(=O)Nc1cc(-c2cccc(F)c2)sc1C(=O)N[C@H]1CCCNC1`, the log2 fold change with ZW10 was -0.021; with ZWILCH, 0; in the assay with ZYG11B it was -0.033.

Turning to `Fc1ccc(Cl)cc1-c1nc(Nc2ccncc2)c2nccnc2n1`, the values for the log2 fold change with ZW10, with ZWILCH and in the assay with ZYG11B were -0.04, -0.013 and 0.013, respectively.

On to `Cn1cc(-c2ccc3c(c2)CCN3C(=O)Cc2cccc(C(F)(F)F)c2)c2c(N)ncnc21`, for which the log2 fold change with ZW10 is -0.076; with ZWILCH it was -0.057; with ZYG11B, 0.063.

As to `Cc1cc(Nc2cc(N3CCN(C)CC3)nc(Sc3ccc(NC(=O)C4CC4)cc3)n2)n[nH]1` [tozasertib], the results for the log2 fold change with ZW10, in the assay with ZWILCH and with ZYG11B were 0.068, 0.041 and -0.031, respectively.
